Only some compounds are listed: those with a hit (about 3.4% of all), similar ones and a draw of the others.
KAT2A inh: inhibitors of human GCN5L2 histone acetyltransferase. Q92830. GCN5L2 HAT assay, ThioGlo1 CoA-SH fluorescence. Potency, µM (highest dose often 58.9 µM), for the others: at the highest dose activity change, negative = inhibition, actives largely listed as inhibitors. 390,000 tested, 0.21% active. AID 504327; note: % is set by controls: 0 for no effect and ±100 for the full control effect
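Fluorescence readout, Ex340nm/Em540nm: ThioGlo1 (50uM final) reacts with free CoA thiol released as 20nM GCN5L2 acetylates H3(1-25) peptide (75uM) using acetyl-CoA (70uM). Compound and enzyme sat 15 min beforehand; 20 min room-temperature reaction.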
PLK1 PBD block: inhibitors of human PLK1 polo-box domain binding. 360,000 tested, 2.8% active. Potency, µM, without a hit: max response, negative = inhibition, hits mostly inhibitors. Plk1 PBD binding of FITC phosphopeptide, fluorescence polarization. P53350; note: series mostly up to about 57 µM; % is set by controls: 0 for no effect and ±100 for the full control effect; nearly all actives have a fitted effect of over 65% in size
Target sequence (P53350 whole entry, looked up, the tested form may be a part): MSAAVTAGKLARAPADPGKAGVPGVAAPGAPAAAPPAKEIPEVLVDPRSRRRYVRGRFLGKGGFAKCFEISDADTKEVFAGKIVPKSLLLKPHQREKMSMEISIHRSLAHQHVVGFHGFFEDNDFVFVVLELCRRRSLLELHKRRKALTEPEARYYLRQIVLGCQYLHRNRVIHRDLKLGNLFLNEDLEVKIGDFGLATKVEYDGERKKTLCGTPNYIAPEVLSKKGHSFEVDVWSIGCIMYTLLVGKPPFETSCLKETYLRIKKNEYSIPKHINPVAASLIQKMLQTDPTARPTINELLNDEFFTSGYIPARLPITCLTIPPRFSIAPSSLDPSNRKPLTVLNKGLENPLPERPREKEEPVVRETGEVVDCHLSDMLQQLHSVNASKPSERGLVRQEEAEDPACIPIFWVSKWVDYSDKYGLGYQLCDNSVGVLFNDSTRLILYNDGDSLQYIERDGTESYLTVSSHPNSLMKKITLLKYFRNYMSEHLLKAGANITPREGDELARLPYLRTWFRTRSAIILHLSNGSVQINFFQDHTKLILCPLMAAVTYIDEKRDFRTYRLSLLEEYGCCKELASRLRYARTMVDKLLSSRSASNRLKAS
GLS inh: blocks human kidney-isoform glutaminase activity; GLS enzymatic activity, qHTS titration; Potency, µM (doses to about 45.5 µM), for the others: at the top dose activity change, negative = inhibition, most hits filed as inhibitors; 410,000 tested, 0.21% active; O94925; note: % is set by controls: 0 for no effect and ±100 for the full control effect
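Read-out is an Amplex red fluorescence increase coupled through glutamate oxidase and HRP, measured before and after 30 min room-temperature incubation. hKGA is in 45 mM KH2PO4 (pH 8.2) with 0.02% Tween-20; glutamine added as 1mM solution.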
PKM2 activator: activators of human pyruvate kinase M2. Potency, µM (top dose mostly 57.5 µM), for the others: top-dose activation, actives largely listed as activators. P14618. AID 1631. purified PKM2, Kinase-Glo ATP luminescence, activation; response scale: 0% is enzyme alone, no compound. 260,000 tested, 0.34% active; note: % is set by controls: 0 for no effect and ±100 for the full control effect; nearly all actives have a fitted effect of over 55% in size
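Purified hPK-M2 (>95%) run at intermediate activity with 0.1 mM ADP and 0.5 mM PEP in 50 mM imidazole pH 7.2, KCl, MgCl2; 1 h room temperature. ATP formed read by Kinase-Glo luminescence; normalized to uninhibited and no-enzyme controls.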
VDR inh: blocks the human vitamin D receptor. AID 504847. 400,000 tested, 0.93% active. Potency, µM, inactives show max response, negative = inhibition, most hits filed as inhibitors. P11473. VDR-SRC2-3 peptide fluorescence polarization, 2 h; note: % is set by controls: 0 for no effect and ±100 for the full control effect
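Signal is fluorescence polarization, reporting how far test compounds block the interaction of VDR with the SRC2-3 coregulator peptide after a 2 h room-temperature incubation.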
Mito fusion act: inhibitors of mitochondrial division or activators of mitochondrial fusion | S. cerevisiae fusion-defective mutant growth rescue, CellTiterGlo 48 h | Potency, µM (highest dose often 46.1 µM), for the others: top-dose growth rescue (activation), actives largely listed as activators | 320,000 tested, 0.23% active | AID 485298; note: % of control where 0% means no effect; nearly all actives have a fitted effect of over 45% in size
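Temperature-sensitive fusion-defective S. cerevisiae (e.g. fzo1-1, mgm1-5) were grown with compound in YPEG medium (3% ethanol, 3% glycerol) for 48 hours at 37C. Growth rescue was measured as viability by CellTiterGlo luminescence after 10 minutes at ambient.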
Numbers without * were called inactive; u = inconclusive; x = no result shown; [ ] = dose if it differs, or a comment. Calls come from the whole dose curve; as a rule, active = well fitted curve in the direction sought with a large enough effect; inconclusive = small, poorly fitted or top-dose-only effect, or another doubt; inactive = no such curve, though single readings can be large; an effect the other way counts as inactive or inconclusive. Potency is the fitted concentration of half-maximal effect.

SMILES | KAT2A inh | PLK1 PBD block | GLS inh | PKM2 activator | VDR inh | Mito fusion act
CCCCn1c(SCC(=O)Nc2cc(C)on2)nc2c1c(=O)n(C)c(=O)n2C | 10% | -2% | -3% | 20µM* | 0% | -7%
O=C(CCOc1ccccc1)N1CCN(S(=O)(=O)c2cccs2)CC1 | -14% | -8% | 10% | 13µM* | -7% | 6%
COc1ccc(NC(=S)Nc2ccc(OC)cc2OC)c(OC)c1 | 1% | 27µM* | 14% | -14% | -12% | 0%
COCCCCCCCCCCCC(=O)O | 9% | x | x | x | -15% | x
O=C(Nc1cc(S(=O)(=O)Nc2ccc(Cl)cc2)ccc1N1CCCCC1)c1ccc(F)cc1Cl | -17% | 9.5µM* | -3% | -7% | -7% | 15%
COc1ccc(-c2noc(CC(=O)Nc3ccc(F)cc3F)n2)cc1 | -6% | x | -10% | x | 12% | x
CC(C)C1Cc2c(sc3ncnc(NN)c23)CO1 (stereo unspecified) | -15% | -1% | 11µM* | x | 6% | 1%
COc1ccccc1/C=C/C(=O)c1cc(Br)ccc1OC(=O)c1ccco1 | x | 24µM* | 7% | x | u | x
CCCCCOCC1CC(C/C(C)=N/NC(N)=S)C(=O)O1 (stereo unspecified) | -3% | 27µM* | -19% | 15% | -27% | -2%
CCOC(=O)C(CC(=O)O)NCc1ccco1 (stereo unspecified) | -3% | -4% | 1% | -6% | -21% | 1%
Cc1cc(O)c(C(C)C)cc1N=Cc1ccc([N+](=O)[O-])cc1 | x | -23% | 0% | x | 50µM* | x
CCOc1cccc(NC(=O)c2sc3nc(-c4ccc(F)cc4)ccc3c2N)c1 | 35µM* | x | 6% | x | u | x
O=C(Nc1nc(=O)c2ccccc2s1)c1ccc(Cl)cc1 | -17% | u | -2% | 23% | -15% | -12%
O=C(Nc1nc(-c2ccccn2)cs1)c1cccc(S(=O)(=O)N2CCOCC2)c1 | -10% | 19µM* | -1% | x | u | -4%
CC(NC(=O)c1cc2c(s1)CS(=O)(=O)C2)c1ccccc1 (stereo unspecified) | 1% | 3% | -12% | x | -21% | -2%
CCCn1c(NCc2c[nH]c3ccccc23)nc2ccccc21 | -4%[0.501 µM] | 3% | 24% | 30% | -4% | -1%
OC[C@@H]1CN(Cc2ccncc2)C[C@H](n2cnc3c(NC4CCCC4)ncnc32)O1 | x | -3% | -1% | x | x | x
CC(=O)OC1CC[C@]2(C)C(CC(OC(C)=O)[C@@]3(C)C4=CC(=O)OC(c5ccoc5)[C@]4(C)CCC23)C1(C)C (stereo partly specified) | -20% | x | x | x | 25µM* | x
COc1ccc2c(c1)Sc1ccccc1N2 | -10% | -19% | 18µM* | -4% | 5% | 6%
O=C1Nc2ccc(S(=O)(=O)N(CCO)CCO)c3cccc1c23 | -4% | 21µM* | -1% | -13% | -30% | 2%
O=C(OCC(=O)N1CCN(C(=O)c2ccco2)CC1)c1cc(-c2ccc(Cl)c(Cl)c2Cl)nc2ccccc12 | -2% | -17% | u | u | 2% | 4%
C=CCn1c(=O)c2c(nc(-c3ccccc3)n2C)n(C)c1=O | -12% | x | x | x | 2% | x
O=C(O)CCCC/C=C\C[C@@H](O)/C=C/C=C/C=C\[C@@H](O)CCCC(=O)O | x | x | x | x | -7% | x
CC1(OC(=O)c2ccco2)C(=O)C=C2C=C(c3ccsc3)OC=C2C1=O (stereo unspecified) | x | x | x | x | -20% | x
COc1ccc(Br)cc1C(=O)Nc1ccccc1N1CCN(C(=O)c2ccccc2)CC1 | -18% | 24µM* | 0% | -2% | 6% | 9%
SMILES | KAT2A inh | PLK1 PBD block | GLS inh | PKM2 activator | VDR inh | Mito fusion act
CCc1cccc(N(C(=O)c2csnn2)C(C(=O)NC2CCCCC2)c2ccncc2)c1 (stereo unspecified) | -8% | -5% | -12% | x | 4% | 0%
CSc1ccc(CN2C(=O)NC3(CCCCC3)C2=O)cc1 | -13% | -10% | 0% | -3% | 4% | -4%
COc1cc2[nH]c(=S)nc(NC3CCCCCC3)c2cc1OC | -6% | -28% | 10% | -4% | u | -4%
COc1cccc(C(=O)NNC(=O)C2CCCO2)c1 (stereo unspecified) | -2% | -9% | 4% | -4% | 19% | -4%
CC1CC(C)CN(c2oc(-c3ccc(OCc4ccccc4Cl)cc3)nc2C#N)C1 (stereo unspecified) | x | x | x | x | -11% | x
COc1cccc(CNC(=O)c2nn(C)c3c2CS(=O)(=O)c2ccccc2-3)c1 | -5% | x | 1% | x | 5% | x
O=C1CCNc2cc3ccccc3cc21 | -6% | 21µM* | 7% | -6% | u | 13%
O=C1CSc2ccc(C(=O)N3CCCCC3)cc2N1 | x | 15µM* | -12% | x | x | x
Cn1cc(P(=O)(N2CCOCC2)N2CCOCC2)cc1P(=S)(N1CCOCC1)N1CCOCC1 | -18% | 11µM* | -1% | u | u | 10%
CC1(C)CN(c2ccccc2)C(=O)[C@H]1CC(=O)Nc1ccccc1 | x | 0% | 0% | x | x | x
O=C1OCCN1C(=O)[C@H]1[C@H](c2ccccc2)C(c2ccccc2)=NN1c1ccccc1 | 28µM* | 0% | -7% | x | -16% | x
Cc1nn(CC(=O)OCC(=O)Nc2c(C(C)C)cccc2C(C)C)c(C)c1[N+](=O)[O-] | 1% | 30µM* | -8% | -14% | -3% | -2%
CCc1nc(SCC(=O)NNC(=O)c2ccc(OC)cc2)c2ccccc2n1 | 0% | u | 8.9µM* | 1% | -18% | 5%
COC(=O)c1cc(S(=O)(=O)NCCN2CCN(c3ccccc3F)CC2)c[nH]1 | -2% | 21µM* | -9% | x | -20% | x
CCOC(=O)c1c(-c2ccccc2)csc1NC(=O)C(C)NCCCN1CCOCC1 (stereo unspecified) | -15% | -4% | 25% | 3% | 2% | 11%
S=C1SCN(Cc2ccccc2)CN1Cc1ccccc1 | u | 0% | -5% | x | 16% | -28%
CCN1C(=O)/C(=C\N(C)C)NC1=S | -10% | 2% | 29% | 3% | -14% | 0%
O=C(Cn1cccc1C(=O)c1ccccc1)NCc1cccc(Cl)c1 | -4% | 24µM* | -13% | -1% | -21% | 0%
CC(C(=O)C12CC3CC(CC(C3)C1)C2)N1CCOCC1 (stereo unspecified) | u | 21µM* | -9% | 14% | u | 0%
CCCN1CCN(CC2=C(C(=O)OCC)C(c3cccc(OC)c3OC)NC(=O)N2)CC1 (stereo unspecified) | -8% | x | -5% | x | -7% | x
